Laboratory results reported in ChEMBL document CHEMBL1201862, “PubChem BioAssay data set” (2004).
Screen size: about 54,000 sequences; about 2,800 (5.2%) were called active. Rule as the data show it: active = GI50 up to about 1.1 µM and inactive = higher. The sample as a whole holds a higher share of actives than the screen did. Results with a measured potency or affinity are listed apart.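 These data come from cells grown in 96-well plates and exposed to compound for 48 hours at five concentrations. Abbreviation: GI50, concentration required for 50% inhibition of growth.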

Each substance was assayed on NCI-H226 (assay: NCI tumour cell line growth inhibition, 48 h).
TRIBUTYLCHLOROSTANNANE, CHEMBL1088186 showed a GI50 of 0.21 µM.
